Reference: PubChem BioAssay (NCI)
About 83,000 compounds went through this panel and 20% of them were active in at least one assay; those are over-represented in the sample as a whole.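 Percent growth is the endpoint: 0 to 100 indicates growth inhibition (40 means 60% inhibition), 0 means no net growth, and negative values indicate cell death.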 The source made the active and inactive calls. The calls were made as follows: active = growth percent below 10; inactive = the rest.

Columns and labels:
Test in all cases: NCI-60 one-dose screen, 48 h (100 = growth as untreated, 0 = no growth, -100 = all killed)
Settings in all cases: 10 µM unless noted
NCI-H23 lung = tested on: NCI-H23 lung
NCI-H226 lung = tested on: NCI-H226 lung
NCI-H322M lung = tested on: NCI-H322M lung
HOP-62 NSCLC = tested on: HOP-62 NSCLC
NCI-H460 lung = tested on: NCI-H460 lung
HOP-92 NSCLC = tested on: HOP-92 NSCLC
NCI-H522 lung = tested on: NCI-H522 lung
A549/ATCC NSCLC = tested on: A549/ATCC NSCLC
786-0 renal = tested on: 786-0 renal
COLO 205 colon = tested on: COLO 205 colon

Row | Structure (SMILES) | growth (NCI-H23 lung) | growth (NCI-H226 lung) | growth (NCI-H322M lung) | growth (HOP-62 NSCLC) | growth (NCI-H460 lung) | growth (HOP-92 NSCLC) | growth (NCI-H522 lung) | growth (A549/ATCC NSCLC) | growth (786-0 renal) | growth (COLO 205 colon)
1 | Nc1ccc(-c2csc(-n3[nH]c(=O)ccc3=O)n2)cc1 | 98% (inactive) | 92.2% (inactive) | 103% (inactive) | 107% (inactive) | 102% (inactive) | 103% (inactive) | 93.4% (inactive) | 101% (inactive) | 87.1% (inactive) | 109% (inactive)
2 | CCCCNc1nnc2n(Cc3ccccc3)c(=O)c3c4c(sc3n12)CCCC4 | 45.5% (inactive) | 50.8% (inactive) | 69.2% (inactive) | 44.5% (inactive) | 22.7% (inactive) | 53.2% (inactive) | 33.2% (inactive) | 37.8% (inactive) | 47.6% (inactive) | 61.1% (inactive)
3 | C[C@@H]1O[C@@H](O[C@@H]2C[C@H](c3ccc4c(c3O)C(=O)C3=C(C4=O)[C@@]4(O)C(=O)C[C@](C)(O)C[C@@]4(O)C=C3)O[C@H](C)[C@H]2O)CC[C@@H]1O[C@H]1C[C@@H](O)[C@H](O)[C@@H](C)O1 | 100% (inactive) | 116% (inactive) | 106% (inactive) | 113% (inactive) | 105% (inactive) | 149% (inactive) | 41.5% (inactive) | 95.3% (inactive) | 103% (inactive) | -19.1% (active)
4 | C/C(=N\O)c1ccc(NC(=O)CSc2nnc(-c3cc(-c4ccc(S(C)(=O)=O)cc4)nc4ccccc34)n2-c2ccccc2)cc1 | 99.2% (inactive) | 90.3% (inactive) | 91.7% (inactive) | 98.7% (inactive) | 90.4% (inactive) | 80.7% (inactive) | 82.2% (inactive) | 81.3% (inactive) | 93.9% (inactive) | 102% (inactive)
5 | O=C(NC(Cc1nnc2n(Cc3ccccc3)c(=O)c3c4c(sc3n12)CCCC4)c1ccccc1)c1ccccc1 (stereo not given) | 90.9% (inactive) | 113% (inactive) | 93.3% (inactive) | 71.1% (inactive) | 94.4% (inactive) | 74.6% (inactive) | 94.8% (inactive) | 90.4% (inactive) | 81% (inactive) | 107% (inactive)
6 | C=C(C)[C@@H]1CCC[C@]2(C(=O)O)CC[C@]3(C)[C@@H](CC[C@@H]4[C@@]5(C)C/C(=C/c6ccncc6)C(=O)C(C)(C)[C@@H]5CC[C@]43C)[C@@H]12 | 20.9% (inactive) | 36.1% (inactive) | 26.3% (inactive) | 50.4% (inactive) | 5.65% (active) | 57.2% (inactive) | 16.6% (inactive) | 16.3% (inactive) | 39.8% (inactive) | 6.51% (active)
7 | C/C=C(/C)n1cnc2c(Nc3ccccn3)nc(Cl)nc21 | 102% (inactive) | 102% (inactive) | 99.3% (inactive) | 102% (inactive) | 103% (inactive) | 99.9% (inactive) | 87.1% (inactive) | 104% (inactive) | 101% (inactive) | 114% (inactive)
8 | CCCCNC(=O)c1cc([N+](=O)[O-])cc(C2CCCCC2)c1O | 8.28% (active) | 29.5% (inactive) | 55.3% (inactive) | 57.7% (inactive) | 30% (inactive) | -13.6% (active) | 25.4% (inactive) | 32% (inactive) | 40.7% (inactive) | 56.4% (inactive)
9 | N#Cc1cncc(-c2ccc3ncnc(Nc4cccc(Cl)c4)c3c2)c1 | 62.4% (inactive) | 69.9% (inactive) | 28.7% (inactive) | 61.5% (inactive) | 75.2% (inactive) | 18.6% (inactive) | 65.2% (inactive) | 62.3% (inactive) | 61.6% (inactive) | 96.6% (inactive)
10 | Cc1ccc(/C=C/C(=O)c2cccc(OCCCOc3cccc(C(=O)/C=C/c4ccc(C)cc4)c3)c2)cc1 | 69.5% (inactive) | 77.5% (inactive) | 85.1% (inactive) | 102% (inactive) | 75.9% (inactive) | 92.5% (inactive) | 76.2% (inactive) | 81.2% (inactive) | 57.9% (inactive) | 90.9% (inactive)
11 | C[n+]1ccc(CCc2c[nH]c3ccccc23)cc1 | 102% (inactive) | 109% (inactive) | 93.4% (inactive) | 69.3% (inactive) | 107% (inactive) | 93.9% (inactive) | 81.4% (inactive) | 66.2% (inactive) | 100% (inactive) | 96.8% (inactive)
12 | FC(F)(F)Oc1cccc(-c2cnc3ccc(-c4ccncc4)nn23)c1 | 15.6% (inactive) | 33.5% (inactive) | 27.4% (inactive) | 20.2% (inactive) | 17.6% (inactive) | 17.4% (inactive) | 1.55% (active) | 11.5% (inactive) | 21.1% (inactive) | 16.1% (inactive)
13 | C/C(=N\O)[C@@H]1CC[C@]2(CO)CC[C@]3(C)[C@H](CC[C@@H]4[C@@]5(C)CCCNC(C)(C)[C@@H]5CC[C@]43C)[C@@H]12 | 89.6% (inactive) | 92.6% (inactive) | 94.2% (inactive) | 90% (inactive) | 72.6% (inactive) | 65.6% (inactive) | 90% (inactive) | 76.6% (inactive) | 92.3% (inactive) | 81% (inactive)
14 | CN1CCN(CC(=O)Nc2ccc3ncnc(Nc4ccc(Oc5cccc(C(F)(F)F)c5)c(Cl)c4)c3c2)CC1 | 53.1% (inactive) | 81.5% (inactive) | 26.5% (inactive) | 54.1% (inactive) | -69.4% (active) | 39.7% (inactive) | 18% (inactive) | 10.2% (inactive) | -75.8% (active) | -39.5% (active)
15 | COC(=O)C(Cc1ccccc1)NC(=O)c1ccc(NC(=O)c2[nH]c(C)c(Cl)c2Cl)c(OC(C)C)c1 (stereo not given) | 70% (inactive) | 88.6% (inactive) | 102% (inactive) | 90.3% (inactive) | 6.05% (active) | 101% (inactive) | 93.9% (inactive) | 6.57% (active) | 39.5% (inactive) | 102% (inactive)
16 | CC(=O)Oc1ccc(OC(C)=O)c2ccccc12 | 95.6% (inactive) | 74.9% (inactive) | 106% (inactive) | 90.2% (inactive) | 107% (inactive) | -88.6% (active) | 61.6% (inactive) | 98.7% (inactive) | 107% (inactive) | 112% (inactive)
17 | CC1(C)CC2=C3C=C[C@@H]4[C@@]5(C)CCC(=O)C(C)(C)[C@@H]5CC[C@@]4(C)[C@]3(C)CC[C@@]2(C(=O)O)C[C@H]1O | 23.2% (inactive) | 25.5% (inactive) | 26.6% (inactive) | 30.1% (inactive) | 18% (inactive) | -7.2% (active) | 26.4% (inactive) | 26.3% (inactive) | 17.2% (inactive) | 29.2% (inactive)
18 | CCn1cc(CNc2ccc(C(=O)Nc3cc4cc(OC)c(OC)cc4c(C)n3)cc2)cn1 | 43.3% (inactive) | 48.7% (inactive) | 103% (inactive) | 39.6% (inactive) | 86.7% (inactive) | 59.5% (inactive) | 9.72% (active) | 48.1% (inactive) | 70.4% (inactive) | 42.1% (inactive)
19 | CN(C)c1ccc(-c2nc(-c3ccccc3)c(-c3ccccc3)[nH]2)cc1 | 92.2% (inactive) | 106% (inactive) | 85.9% (inactive) | 100% (inactive) | 88.9% (inactive) | 52.2% (inactive) | 77.4% (inactive) | 99.5% (inactive) | 94.6% (inactive) | 129% (inactive)
20 | COc1ccc(C(=O)/C=C/c2ccc(Cl)cc2)cc1S(=O)(=O)Nc1c(N)nc(SC)[nH]c1=O | 84.1% (inactive) | 83.2% (inactive) | 27.7% (inactive) | 32.6% (inactive) | 84% (inactive) | 73.7% (inactive) | 59.7% (inactive) | 31.4% (inactive) | 31% (inactive) | 49.8% (inactive)
21 | Oc1ccc(/C=C/c2ccc(O)cc2)cc1 | 62.2% (inactive) | 90.8% (inactive) | 58.5% (inactive) | 71.4% (inactive) | 34.5% (inactive) | 73.2% (inactive) | -0.122% (active) | 60.7% (inactive) | 24.3% (inactive) | 134% (inactive)
22 | COc1ccc(-c2n[nH]c(=O)c3nc(NC(=S)Nc4ccc(Oc5ccccc5)cc4)sc23)cc1 | 99.7% (inactive) | 95.5% (inactive) | 101% (inactive) | 91% (inactive) | 101% (inactive) | 90.1% (inactive) | 68.9% (inactive) | 86.7% (inactive) | 102% (inactive) | 113% (inactive)
23 | CCNC(=O)Oc1ccc(/C(=C(/C)Cc2ccc(OC)cc2)c2ccc(OCCN3CCCCC3)cc2)cc1 | 87.7% (inactive) | 86.5% (inactive) | 89.2% (inactive) | 91.5% (inactive) | 35.7% (inactive) | 44.4% (inactive) | 72.8% (inactive) | 62% (inactive) | 72.6% (inactive) | 20.9% (inactive)
24 | O=C(C1CCCCC1)[C@@H]1[C@]2(C(=O)NC3CCCCC32)[C@@H]2CCCN2[C@@]12C(=O)NC1CCC(Cl)CC12 (stereo not given in full) | -81.4% [100 µM] (active) | -55.1% [100 µM] (active) | -95.1% [100 µM] (active) | -73.2% [100 µM] (active) | -77.2% [100 µM] (active) | -89.9% [100 µM] (active) | -81.7% [100 µM] (active) | -82.9% [100 µM] (active) | -80.8% [100 µM] (active) | -80.8% [100 µM] (active)
25 | C[C@H](C(=O)N(CCc1ccc(Cl)c(Cl)c1)Cc1cncs1)[C@@H]1CC[C@H](C[C@H](C)n2cc(CN3CCC(c4ccc(Cl)cc4)CC3)nn2)O1 | 98.2% (inactive) | 85% (inactive) | 92.7% (inactive) | 101% (inactive) | 103% (inactive) | 106% (inactive) | 86.7% (inactive) | 96.3% (inactive) | 93.2% (inactive) | 97.6% (inactive)
26 | CCOC(=O)c1c(C)nc2c(c1N)CC(=O)N2Cc1ccc(OC)cc1 | 33.7% (inactive) | 17.4% (inactive) | 41% (inactive) | -7.19% (active) | 5.12% (active) | -4.45% (active) | -1.06% (active) | 25.8% (inactive) | 6.69% (active) | 95.4% (inactive)
